# According to PubChem BioAssay (NCI):
# This is part of a sample that, as a whole, favours compounds with a hit. Of some 83,000 tested, about 20% had one in any assay.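 Results are percent growth after 48 hours of single-concentration exposure. 100 means growth as in untreated cells, lower positive values show inhibition; negative values down to -100 show cell death.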 Values without a mark were called inactive. The source made the active and inactive calls. How the source made its calls: active means growth percent below 10; inactive means the rest.
# How the values were obtained:
# Experiment in all cases: NCI-60 one-dose screen, 48 h (100 = growth as untreated, 0 = no growth, -100 = all killed)
# Details in all cases: 10 µM unless noted
# SR leukemia = test system: SR leukemia
# RPMI-8226 leukemia = test system: RPMI-8226 leukemia
# OVCAR-8 ovarian = test system: OVCAR-8 ovarian
# OVCAR-5 ovarian = test system: OVCAR-5 ovarian
# OVCAR-4 ovarian = test system: OVCAR-4 ovarian
# SK-OV-3 ovarian = test system: SK-OV-3 ovarian
# IGROV1 ovarian = test system: IGROV1 ovarian
# OVCAR-3 ovarian = test system: OVCAR-3 ovarian
# HS 578T breast = test system: HS 578T breast
# NCI/ADR-RES ovarian = test system: NCI/ADR-RES ovarian
# T-47D breast = test system: T-47D breast
# BT-549 breast = test system: BT-549 breast
# MDA-MB-435 melanoma = test system: MDA-MB-435 melanoma
# SW-620 colon = test system: SW-620 colon
# MCF7 breast = test system: MCF7 breast
# HCT-116 colon = test system: HCT-116 colon
# HCC-2998 colon = test system: HCC-2998 colon
# KM12 colon = test system: KM12 colon
SMILES,growth (SR leukemia),growth (RPMI-8226 leukemia),growth (OVCAR-8 ovarian),growth (OVCAR-5 ovarian),growth (OVCAR-4 ovarian),growth (SK-OV-3 ovarian),growth (IGROV1 ovarian),growth (OVCAR-3 ovarian),growth (HS 578T breast),growth (NCI/ADR-RES ovarian),growth (T-47D breast),growth (BT-549 breast),growth (MDA-MB-435 melanoma),growth (SW-620 colon),growth (MCF7 breast),growth (HCT-116 colon),growth (HCC-2998 colon),growth (KM12 colon)
C[C@]12CC[C@@H]3c4ccc(O)cc4CC[C@H]3[C@@H]1C[C@H](O)[C@@H]2O,99.2%,98.6%,103%,85.5%,99.8%,120%,98%,90.3%,86.6%,102%,128%,95.2%,92.5%,90.1%,108%,92.8%,107%,-72.2% (active)
Nc1ccccc1NC(=O)c1ccc(CN2CCC/C(=C\c3ccccn3)C2=O)cc1,14.1%,11.8%,26.4%,20.9%,47.6%,48.2%,21.2%,27.6%,36.2%,28.7%,8.73% (active),52.9%,-42.7% (active),12.3%,6.01% (active),5.7% (active),31.5%,25.2%
N#Cc1c(-c2ccc(O)cc2)c2c(N)nn(-c3ccccc3)c2[nH]c1=O,115%,101%,105%,105%,113%,102%,93%,110%,104%,102%,112%,111%,108%,102%,101%,108%,110%,102%
C=C(C)[C@@H]1CC[C@]2(C(=O)N3CCCNCC3)CC[C@]3(C)[C@H](CC[C@@H]4[C@@]5(C)CCC(=O)C(C)(C)[C@@H]5CC[C@]43C)[C@@H]12,8.04% (active),92%,95.6%,106%,92.3%,106%,93.6%,98.8%,94.2%,91.8%,83.9%,93.6%,95.5%,93.5%,91.4%,71.6%,103%,98.7%
Cc1cccc2c1NC(=O)[C@@]21[C@H](C(=O)c2ccccc2)[C@]2(C(=O)Nc3ccccc32)[C@H]2CCCN21,-6.48% [100 µM] (active),30.9% [100 µM],-17.2% [100 µM] (active),101% [100 µM],-20.3% [100 µM] (active),11.1% [100 µM],43% [100 µM],2.54% [100 µM] (active),16% [100 µM],109% [100 µM],32.6% [100 µM],10.4% [100 µM],61.8% [100 µM],11.7% [100 µM],-4.76% [100 µM] (active),-36.1% [100 µM] (active),19.7% [100 µM],40.3% [100 µM]
COc1cc2ncnc(Nc3ccc(OCc4cccc(F)c4)c(Cl)c3)c2cc1NC(=O)C1CCCC1,91%,89.9%,76.9%,88.9%,100%,13%,52.2%,77.9%,91.8%,71.6%,24.9%,103%,89.4%,98.4%,84.4%,83.4%,103%,94.9%
Cc1cc(Cl)c2c(N(C)C)cccc2n1,75%,104%,94.5%,119%,108%,92.4%,88.2%,100%,136%,106%,94.7%,98.3%,106%,88.7%,79.3%,92.3%,97.1%,109%
COc1cccc(-c2nn(-c3ccccc3)cc2-c2ccnc(NCCNS(=O)(=O)c3ccc(C(F)(F)F)cc3)c2)c1,-16.1% (active),-4.8% (active),15.7%,24.9%,31.2%,24.5%,28%,7.03% (active),33.9%,16.9%,3.99% (active),-29.3% (active),13.2%,28.4%,11.1%,14.7%,13.7%,14.7%
CC(C)/C=C/CC[C@](C)(O)[C@H]1CC[C@]2(C)[C@@H]1CC[C@@H]1[C@@]3(C)C/C(=C/c4cccc(C(F)(F)F)c4)C(=O)C(C)(C)[C@@H]3CC[C@]12C,82.6%,95.4%,87.6%,107%,87.2%,103%,104%,93.8%,99.7%,97.8%,73.8%,95.9%,99.3%,93.3%,82%,76%,104%,99.8%
